{"source": "PubChem BioAssay AID651597", "about": "(National Center for Advancing Translational Sciences (NCATS), 2012)", "note": "Out of some 1,100 compounds screened, about 390 (35%) were called active. Roughly 30% stayed inconclusive and do not appear here. Calls follow the shape of the dose curve; as a rule, active = well fitted inhibition curve with a large enough effect; inconclusive = small, poorly fitted or top-dose-only effect; inactive = flat fitted curve, though single readings scatter. This is one part of the list. % is scaled to controls: 0 for no effect and ±100 for the full control effect; potency is read from the fitted curve at half-maximal effect.", "data": [{"molecular_target": "Luciferin 4-monooxygenase (Photinus pyralis) (UniProt P08659)", "assay": "qHTS of Nrf2 Activators: Hit Validation in Secondary FLuc Assay; also: nearly all actives have a fitted effect of over 65% in size", "conditions": "firefly luciferase inhibition counter-screen, luminescence; series mostly up to 57.5 µM; activity, negative = inhibition: at the top concentration", "excerpt": "Many diseases have some form of oxidative stress injury and ties to inflammation, causing a host of problems for the patient. The antioxidant response element (ARE) plays an important role in alleviating the harmful effects of oxidative stress. The antioxidant response element (ARE) is a transcriptional regulatory element involved in the activation of genes coding for a number of antioxidant proteins and detoxifying enzymes. These enzymes work in concert to protect tissues from oxidative insults and chemical toxicities in human hepatocytes and immune cells. The protective effects of ARE activation are primarily triggered through Nrf2 (NF-E2-related factor) binding to and activating AREs. It is known that Nrf2 controls the production of over 250 antioxidant and detoxification proteins (Hu et al., 2006), thereby protecting tissues by increasing cellular antioxidant content and suppressing inflammatory signaling pathways. The transcription factor Nrf2 is a central link between oxidative chemicals, such as phenolic antioxidants and electrophilic compounds, and the activation of ARE. Nrf2 levels are constitutively low as a consequence of its interaction with Keap1, which targets its degradation (Zipper and Mulcahy, 2002). Electrophiles react with key cysteine residues in Keap1, releasing Nrf2 and allowing its translocation to the nucleus. Once within the nucleus, Nrf2 complexes with coactivators such as p300, and binds to the AREs to induce gene transcription of cytoprotective enzymes, resulting in the prevention of toxicity. Activation of Nrf2 protects tissues by increasing cellular antioxidant content and suppressing inflammatory signaling pathways. Identifying novel and potent Nrf2 activators by using the AREc32 cell line to detect ARE activation by small molecules will lead to the identification and development of probes to study protective pathways in multiple tissues. These specific probes are essential to study the ARE pathway, and eventually to determine whether this pathway does activate genes that could protect against a host of diseases, including cardiovascular diseases, obesity, diabetes, Alzheimer's, and Parkinson's disease.\nThis project's aim is to identify novel and potent Nrf2 activators by using the AREc32 cell line to detect ARE activation by small molecules, which will lead to the identification and development of probes to study the ARE pathway. In this counter assay, we aim to identify false positive as identified from this primary assay using an FLuc assay with an inhibiting read-out.\nNIH Chemical Genomics Center [NCGC]\nNIH Molecular Libraries Probe Centers Network [MLPCN]\nAssay Submitter (PI): Curtis Klaassen, University of Kansas Medical Center\nAssess whether an activator in the primary assay potentially causes such activation by inhibitor-induced stabilization of the firefly luciferase reporter enzyme by determining whether it inhibits firefly luciferase in the presence of Km concentrations of its substrates (ATP and D-luciferin).", "values": [{"compound": "Cc1cccc(C(=O)Nc2nnc(SCC(=O)NCc3ccco3)s2)c1", "Potency": "2.39 µM (active)"}, {"compound": "CC(=CCOc1ccc2ccc(=O)oc2c1)C1=CC(=O)C(C)(C)O1", "activity, negative = inhibition": "-24.9% (inactive)"}, {"compound": "O=C(Nc1ccc(Cl)c(Cl)c1)c1ccco1", "Potency": "9.53 µM (active)"}, {"compound": "O=C1c2ccccc2-c2cc3ccccc3cc21", "Potency": "4.78 µM (active)"}, {"compound": "CCOc1ccc(-n2c(O)c(N=Nc3ccc([N+](=O)[O-])cc3)c(=O)[nH]c2=O)cc1", "activity, negative = inhibition": "-3.35% (inactive)"}, {"compound": "Cn1c(O)c(N=Nc2ccc(S(=O)(=O)N3CCOCC3)cc2)c(=O)n(C)c1=O", "activity, negative = inhibition": "-18.4% (inactive)"}, {"compound": "O=C(O)c1ccc([N+](=O)[O-])c([N+](=O)[O-])c1", "activity, negative = inhibition": "-1.27% (inactive)"}, {"compound": "NC(=O)c1c(NC(=O)c2ccccc2F)sc2c1CCC2", "Potency": "1.35 µM (active)"}, {"compound": "Clc1cccc(/C=N\\Nc2nccs2)c1", "Potency": "4.78 µM (active)"}, {"compound": "Clc1ccccc1Nc1ncnc(-n2cccc2)n1", "Potency": "2.13 µM (active)"}, {"compound": "Fc1cccc(F)c1-c1nc(-c2ccc(Cl)cc2)no1", "Potency": "2.13 µM (active)"}]}]}
